# Data reported in PubChem BioAssay AID488838 (National Center for Advancing Translational Sciences (NCATS), 2010).
# Results filed as inconclusive are left out. Calls of active or inactive are those of the source. Calls follow the shape of the dose curve; as a rule, active = well fitted inhibition curve with a large enough effect; inconclusive = small, poorly fitted or top-dose-only effect; inactive = flat fitted curve, though single readings scatter.
# Target: Luciferin 4-monooxygenase (Photinus pyralis) (UniProt P08659)
# Assay: Counterscreen Assay for Enhancers of SMN2 Splice Variant Expression: Interaction with Luciferase Reporter for Further Probe SAR
# Conditions: purified firefly luciferase, luminescence, 5 min; series mostly up to 57.5 µM
# Excerpt: NIH Chemical Genomics Center [NCGC] NIH Molecular Libraries Probe Production centers Network [MLPCN] MLPCN Grant: R03 MH084179-01 Assay Submitter (PI): Elliot Androphy NCGC Assay Overview: Spinal muscular atrophy (SMA) is caused by insufficient levels of the survival motor neuron protein SMN. The SMN locus on chromosome 5q13 contains two inverted copies of SMN called SMN1 and SMN2 which are 99% identical at the amino acid level. SMN1 is a fully functional protein and SMN2 skips exon 7 90% of the time. Skipping of exon 7 produces non-functional protein product. 10% of the SMN2 protein includes exon 7 and is fully functional. In the SMA disease state, mutations in the SMN1 locus are the cause of the disease state. Because only 10% of SMN2 is of the fully functional form, it is not sufficient to overcome the deficiency produced by the loss of the SMN1 product. A therapy that either increases the amount of SMN2 product made increases the inclusion of exon 7 has been proposed for the treatment of SMA. We have designed an assay to identify small molecules that can increase the amount of functional SMN2 product by appending a luciferase reporter gene after the native SMN2 gene, such that inclusion of exon 7 in the expressed product places the luciferase sequence in frame, thus generating functional luciferase enzyme. One potential source of false positives in the primary screening assay is stabilization of the reporter luciferase via direct binding. This assay attempts to identify such compounds by screening directly for luciferase activity in the absence of the cellular system.
# NCGC Assay Protocol Summary: The primary screen utilizes a luciferase reporter gene assay, combining the promoter and splicing based cassettes in tandem with the major portion of the native SMN1 cDNA, and then transfected into HEK293 cells. Compounds that modulate luciferase signal presumably modulate expression of […]. In this assay, we utilize purified firefly luciferase in lieu of a cellular reporter to identify compounds interacting directly with luciferase in the primary screen. Sequence, Parameter, Value, Description (1) Reagent, 2.5 uL, Enzyme in buffer (note A) (2) Compound, 23 nL, From stock solutions (3) Time, 5 minutes, Room temp (4) Reagent#2.5 ul, Luciferase detection reagent (note B) (5) Detector, 1 sec integrate, Luminescent read on Viewlux (note C) Sigma enzyme (1 mg) considered to be MW 61,000 diluted in 357 ul assay buffer to 50 uM stock. A - Enzyme and buffer consists of 50 mM Tris-acetate pH 7.6, 10 mM Mg acetate 0.05% BSA, 0.01% Tween and 5 nM firefly luciferase B - Detection reagent = britelite plus diluted 1:10 in PBS C - Viewlux settings were 1 second integration medium sensitivity Keywords: Spinal muscular atrophy, SMA, SMN2, high throughput screening, MLSMR, MLPCN, NIH Roadmap, qHTS and NCGC
# Sequence of Luciferin 4-monooxygenase (Photinus pyralis) (P08659 whole entry, looked up, canonical isoform): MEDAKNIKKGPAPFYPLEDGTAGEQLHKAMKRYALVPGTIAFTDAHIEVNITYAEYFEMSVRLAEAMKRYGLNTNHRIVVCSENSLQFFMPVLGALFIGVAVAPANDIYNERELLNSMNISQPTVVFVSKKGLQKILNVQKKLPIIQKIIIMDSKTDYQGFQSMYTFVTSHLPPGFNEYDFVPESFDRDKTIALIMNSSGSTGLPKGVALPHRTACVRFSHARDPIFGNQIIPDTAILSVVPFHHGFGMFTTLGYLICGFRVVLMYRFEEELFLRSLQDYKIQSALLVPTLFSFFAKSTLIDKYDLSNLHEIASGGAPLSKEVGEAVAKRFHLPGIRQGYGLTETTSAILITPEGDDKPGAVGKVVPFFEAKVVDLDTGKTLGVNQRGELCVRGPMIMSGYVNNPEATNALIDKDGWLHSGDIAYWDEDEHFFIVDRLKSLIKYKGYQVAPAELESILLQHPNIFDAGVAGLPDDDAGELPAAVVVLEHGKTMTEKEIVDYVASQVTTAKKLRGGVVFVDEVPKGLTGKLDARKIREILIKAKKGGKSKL
row,Structure (SMILES),Potency
1,c1c[nH]c(C2CCN(c3ncc(-c4ccc5c(c4)OCCCO5)s3)CC2)n1,10.1 µM (active)
2,CN(C)c1cccc(-c2cnc(N3CCC(C(N)=O)CC3)nc2)c1,11.3 µM (active)
3,CS(=O)(=O)c1ccc(-c2csc(N3CCC(C(N)=O)CC3)n2)cc1,inactive
4,COc1cccc(-c2csc(N3CCC(C(N)=O)CC3)n2)c1,25.3 µM (active)
5,CN(C)c1cccc(-c2cnc(N3CCC(c4ncc[nH]4)CC3)s2)c1,20.1 µM (active)
6,CCOC(=O)C1CCN(c2ncc(-c3ccc4c(c3)OCCCO4)s2)CC1,8 µM (active)
7,NC(=O)C1CCN(c2nc(-c3cccc4sc5ccccc5c34)cs2)CC1,31.8 µM (active)
8,O=C(O)C1CCN(c2ncc(-c3ccc4c(c3)OCCCO4)s2)CC1,0.005 µM (active)
9,NC(=O)C1CCN(c2nc(-c3ccc(OC(F)(F)F)cc3)cs2)CC1,inactive
10,NC(=O)C1CCN(c2ncc(-c3ccc4c(c3)OC(F)(F)O4)s2)CC1,16 µM (active)
11,O=C(c1ccco1)N1CCN(c2nc(-c3ccc(Br)cc3)cs2)CC1,inactive
12,NC(=O)C1CCN(c2ncc(-c3ccc(Br)cc3)s2)CC1,4.01 µM (active)
13,NC(=O)C1CCN(c2nccc(-c3ccc4c(c3)OCCCO4)n2)CC1,inactive
14,NC(=O)C1CCN(c2ncc(-c3ccc(Cl)cc3)s2)CC1,10.1 µM (active)
15,NC(=O)C1CCN(c2nc(-c3ccc(C(F)(F)F)cc3)cs2)CC1,20.1 µM (active)
16,CN(C)c1cccc(-c2cc(N3CCC(C(N)=O)CC3)ncn2)c1,inactive
17,CC(=O)NC1CCN(c2nc(-c3ccc(Br)cc3)cs2)CC1,inactive
18,NC(=O)C1CCN(c2nccc(-c3ccc(Br)cc3)n2)CC1,25.3 µM (active)
19,CCOc1ccc(-c2csc(N3CCC(C(N)=O)CC3)n2)cc1,inactive
20,O=C(O)C1CCN(c2nc(-c3ccc(Br)cc3)cs2)CC1,1.42 µM (active)

row,Structure (SMILES),Potency
1,CC(C)Oc1cccc(-c2ccnc(N3CCC(C(N)=O)CC3)n2)c1,10.1 µM (active)
2,Cc1ccc(-c2cnc(N3CCC(C(N)=O)CC3)s2)cc1,5.05 µM (active)
3,NC(=O)C1CCN(c2nc(-c3ccc4c(c3)OCO4)cs2)CC1,28.4 µM (active)
4,Brc1ccc(-c2csc(N3CCNCC3)n2)cc1,inactive
5,NC(=O)C1CCN(c2ncc(Br)s2)CC1,inactive
6,Nc1nc(N)c2c(OCC3CCN(Cc4ccccc4F)CC3)cccc2n1,inactive
7,NC(=O)C1CCN(c2nc(-c3cccc(Br)c3)cs2)CC1,31.8 µM (active)
8,NC(=O)C1CCN(c2nccc(Cl)n2)CC1,inactive
9,CN(C)c1ccc(-c2csc(N3CCC(C(N)=O)CC3)n2)cc1,inactive
10,NC(=O)C1CCN(c2nc(-c3ccc4c(c3)OCCCO4)cs2)CC1,0.897 µM (active)
11,NC(=O)C1CCN(c2ncc(-c3ccc4c(c3)OCCCO4)s2)CC1,2.84 µM (active)
12,CN(C)c1cccc(-c2cnc(N3CCC(C(N)=O)CC3)s2)c1,0.635 µM (active)
13,CS(=O)(=O)N1CCN(c2nc(-c3ccc(Br)cc3)cs2)CC1,inactive
14,CN(C)c1cccc(-c2nccc(N3CCC(C(N)=O)CC3)n2)c1,inactive
15,NC(=O)C1CCN(c2nnc(-c3ccc(Br)cc3)s2)CC1,inactive
16,O=C(Nc1ccccc1)C1CCN(c2ncc(-c3ccc4c(c3)OCCCO4)s2)CC1,4.01 µM (active)
17,CN(C)C(=O)C1CCN(c2nc(-c3ccc(Br)cc3)cs2)CC1,8 µM (active)
18,NC(=O)C1CCN(c2nc(-c3cccc(C(F)(F)F)c3)cs2)CC1,inactive
19,NC(=O)C1CCN(c2nc(-c3ccccc3Cl)cs2)CC1,inactive
20,CN(C)c1cccc(-c2ncnc(N3CCC(C(N)=O)CC3)n2)c1,inactive
